This is a sample that favours compounds with a hit; in the whole collection about 2.3% have one here.
C diff HTS: blocks growth of Clostridium difficile | Clostridium difficile clinical isolate growth, OD600, 24 h; active compounds read low | growth activity, negative = inhibition, % at 16 µg/mL (by protocol) | 86,000 compounds, 0.25% hits;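 active = mean growth activity at or below -80% and every replicate also at or below -80%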;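 also: 0% = DMSO wells and -100% = levofloxacin 16 µg/mL wells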
Pf Dd2 inh: P. falciparum Dd2 growth inhibition; SYBR Green, 72 h; active compounds read low; activity change, % at 10 µM; 94,000 compounds, 2.3% hits; in the data active = activity change below about -80%
* hit, by the source's call; / = no result shown; ! = not confirmed by another sample.

SMILES | C diff HTS | Pf Dd2 inh
CCCNC(=O)Nc1ccc2c(c1)C(=O)N(C)[C@H]1CC[C@H](CC(=O)OC)O[C@H]1CO2 | -0.9 | 9.6
COc1ccc(S(=O)(=O)N(C)C[C@H]2OCc3ccccc3-c3c(n(C)c4ccccc34)C(=O)N([C@@H](C)CO)C[C@@H]2C)cc1 | / | -86.0*
C[C@@H]1CN([C@H](C)CO)C(=O)c2cc(NC(=O)Nc3cccc4ccccc34)ccc2O[C@@H](C)CCCCO[C@@H]1CN(C)S(=O)(=O)c1ccccc1 | 2.4 | -93.2*
COc1ccc2c3c([nH]c2c1)[C@H](CO)N(Cc1ccncc1)CC31CN(Cc2ccc(-c3ccccn3)cc2)C1 | 5.3 | -89.2*
CC(C)CNC[C@@H]1[C@@H](c2ccccc2)[C@@H](CO)N1Cc1ccc(F)cc1 | 19.6 | -91.1*
COc1ccccc1NC(=O)N1CCCCN2[C@@H](CO)[C@H](c3ccc(C#CC4CC4)cc3)[C@@H]2C1 | 29.2 | -78.6
Cc1noc(C)c1S(=O)(=O)Nc1ccc2c(c1)C(=O)N([C@H](C)CO)C[C@H](C)[C@H](CN(C)Cc1ccc(C(=O)Nc3ccccc3N)cc1)O2 | 8.0 | -74.4
C[C@@H]1CN([C@H](C)CO)C(=O)CCCn2cc(nn2)CO[C@H]1CN(C)S(=O)(=O)c1ccc2c(c1)OCCCO2 | / | 20.0
C[C@H](CO)N1C[C@H](C)[C@H](CN(C)Cc2ccccc2)OCc2ccccc2-c2ccccc2C1=O | / | -14.9
CC(C)C(=O)Nc1ccc2c(c1)C(=O)N(C)[C@H]1CC[C@H](CC(=O)NCc3cccc(F)c3)O[C@@H]1CO2 | 0.4 | -0.8
O=C(c1ccccc1F)N1CC(=O)N2[C@@H](CO)[C@H](c3ccc(-c4ccc(F)cc4)cc3)[C@@H]2C1 | 1.8 | -1.4
C[C@@H]1CCCCO[C@H](CN(C)C(=O)Nc2ccc(C(F)(F)F)cc2)[C@H](C)CN([C@H](C)CO)C(=O)c2cc(NC(=O)c3ccccc3)ccc2O1 | 12.8 | -52.9
CCN(C[C@H]1[C@H](c2ccccc2)[C@H](CO)N1C(C)=O)C(=O)NC1CCCC1 | -3.6 | -3.8
C[C@@H]1CN([C@H](C)CO)C(=O)Cc2cc(NC(=O)c3ccncc3)ccc2O[C@@H]1CN(C)Cc1ccc(C(=O)Nc2ccccc2N)cc1 | 5.7 | -74.7
CNC(=O)C[C@H]1CC[C@@H]2[C@H](COC[C@@H](O)CN2C(=O)c2ccc3c(c2)OCO3)O1 | -2.0 | -3.0
C[C@@H]1CN([C@H](C)CO)C(=O)c2cc(NS(C)(=O)=O)ccc2O[C@@H](C)CCCCO[C@H]1CN(C)Cc1ccc2c(c1)OCO2 | 3.9 | /
CCCN(C)C[C@H]1OCCCC[C@H](C)Oc2ccc(NS(=O)(=O)c3ccc(Cl)cc3)cc2C(=O)N([C@H](C)CO)C[C@H]1C | 2.4 | -27.8
C[C@@H]1CN([C@@H](C)CO)C(=O)Cc2cc(NS(=O)(=O)c3cn(C)cn3)ccc2O[C@H]1CN(C)Cc1ccc2c(c1)OCO2 | 1.2 | 11.3
C[C@@H]1CN([C@@H](C)CO)C(=O)c2c(c3ccccc3n2C)-c2ccccc2CO[C@@H]1CN(C)S(=O)(=O)c1ccccc1F | -0.7 | -70.9
C[C@@H]1CN([C@H](C)CO)C(=O)c2cc(NC(=O)C3CCCCC3)ccc2O[C@@H](C)CCCCO[C@@H]1CN(C)C(=O)Nc1cccc2ccccc12 | 6.7 | -90.9*
Cc1ccc(S(=O)(=O)N(C)C[C@@H]2OCCCC[C@@H](C)Oc3ccc(NC(=O)Nc4ccc(F)cc4)cc3C(=O)N([C@H](C)CO)C[C@H]2C)cc1 | / | -78.5
COc1cccc(NC(=O)N2[C@@H]3CNC[C@H]2C3c2ccc(/C=C/c3ccccc3)cc2)c1 (stereo partly specified) | -97.8*! | -20.2
COc1ccc(S(=O)(=O)N(C)C[C@@H]2OCCCC[C@@H](C)Oc3ccc(N(C)C)cc3C(=O)N([C@@H](C)CO)C[C@H]2C)cc1 | -1.0 | -35.7
C[C@@H]1CCCCO[C@@H](CN(C)C(=O)Nc2ccc(C(F)(F)F)cc2)[C@@H](C)CN([C@@H](C)CO)C(=O)c2cc(NC(=O)C3CCCCC3)ccc2O1 | -2.0 | -92.3*
C[C@@H]1CCCCO[C@H](CN(C)C(=O)Nc2ccc(F)cc2)[C@H](C)CN([C@@H](C)CO)C(=O)c2cc(NC(=O)c3ccccc3)ccc2O1 | 0.6 | -62.2
SMILES | C diff HTS | Pf Dd2 inh
COc1cccc(CN2[C@@H]3CNC[C@H]2C3c2ccc(/C=C/c3ccccc3)cc2)c1 (stereo partly specified) | 38.6 | -48.2
COc1ccc(CN(C)C[C@H]2OCc3cn(nn3)CCCC(=O)N([C@H](C)CO)C[C@@H]2C)cc1 | 1.5 | 21.6
c1cncc(-c2ccc(C3[C@@H]4CN(Cc5ccc6c(c5)OCO6)C[C@H]3N4)cc2)c1 (stereo partly specified) | -4.1 | -37.4
C[C@@H]1CCCCO[C@@H](CN(C)S(=O)(=O)c2cccs2)[C@@H](C)CN([C@@H](C)CO)C(=O)c2cc(NC(=O)Nc3ccc4c(c3)OCO4)ccc2O1 | 7.6 | -66.7
O=C(C[C@@H]1C[C@@H]2c3cc(NS(=O)(=O)c4ccc(F)cc4)ccc3O[C@@H]2[C@H](CO)O1)NCc1ccc(Oc2ccccc2)cc1 | -0.7 | -58.8
C[C@H]1CN([C@@H](C)CO)C(=O)Cc2cc(NC(=O)Nc3ccc(F)cc3)ccc2O[C@@H]1CN(C)Cc1ccc(C(=O)Nc2ccccc2N)cc1 | 2.4 | -85.6*
O=C(C[C@H]1C=C[C@@H](NC(=O)Nc2ccc(C(F)(F)F)cc2)[C@H](CO)O1)NCc1cc(F)cc(F)c1 | 3.7 | -4.9
CCN(C[C@@H]1N[C@@H](CO)[C@@H]1c1ccc(-c2ccc(F)cc2)cc1)C(=O)COC | -3.2 | -8.8
